# Assay results taken from PubChem BioAssay (NCI).
# This is part of a sample that, as a whole, favours compounds with a hit. Of some 83,000 tested, about 20% had one in any assay.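 Treatment: one concentration, 48 hours, 96-well format. Scoring: percent growth, with anything below 10 considered active.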 Unmarked numbers belong to inactive results. The source made the active and inactive calls.
# Tested on: TK-10 renal
# Test: NCI-60 one-dose screen, 48 h (100 = growth as untreated, 0 = no growth, -100 = all killed)
# Conditions: 10 µM unless noted
# Experimental: Growth inhibition of the TK-10 human tumor cell line is measured as a screen for anti-cancer activity. Cells are grown in 96 well plates and exposed to the test compound for 48 hours. Compounds are tested at a single concentration, which is 10^-5 M for most compounds. The reported endpoint is percent growth (GI% or GIPRCNT), where numbers from 0 - 100% represent growth inhibition, and numbers from -100% - 0 represent cell death. For example, a value of 40 represents 60% growth inhibition. A value of 0 means no net growth occurred over the course of the experiment. A value of -40 indicates 40% of cells at the beginning of the experiment died by the end of the experiment. A value of -100 means all cells are dead at the end of the experiment.
# NCI-60 Human Tumor Cell Lines Screen was performed using the standard one-dose NCI protocol, which is described in more detail at https://dtp.cancer.gov/discovery_development/nci-60/default.htm.
# Compounds with GIPRCNT values below 10 were considered active. Activity score was based on GIPRCNT using the following formula: […]
# Score is 0 for GIPRCNT values of 100 or above, 50 for GIPRCNT values of 0, and 100 for GIPRCNT values of -100.
row,SMILES,growth
1,COc1cc(-c2nc3ccc(-c4nnc(SCC(=O)Nc5ccc(C(C)=O)cc5)o4)cc3[nH]2)cc(OC)c1OC,121%
2,COC(=O)C(Cc1ccccc1)NS(=O)(=O)/N=C1\NC(=O)NC1=C(Cl)Cl (stereo not given),118%
3,CC(=O)c1ccc(Nc2nc(SC(C)C)nc(-c3ccccc3)c2C#N)cc1,101%
4,Cn1ccnc1C(=O)/C=C/c1ccc(NC(=O)Nc2ccc(Cl)cc2)cc1,131%
5,Cc1nc2cnc(N)c(C#Cc3cncc(C(=O)Nc4ccc(Cl)c(C(F)(F)F)c4)c3)c2nc1C,67.7%
6,Fc1ccc(-c2nc(C(Cl)Cl)nc3cc(-c4ccccc4)nn23)cc1,30.3%
7,CCOC(=O)c1sc(NCC(=O)Nc2cccc([N+](=O)[O-])c2)c(C(=O)OCC)c1C,-12.2% (active)
8,O=C(N/N=C/c1ccco1)c1[nH]c2ccc(Br)cc2c1-c1ccccc1,98.7%
9,Clc1ccc(-c2cn3cc(Cc4ccc(Cl)c(Cl)c4)sc3n2)cc1,112%
10,N#Cc1nc(-c2ccccc2)oc1N1CCC(CO)C1 (stereo not given),104%
11,COc1cc2cc(Oc3ccc(NC(=O)c4cccc(C(F)(F)F)c4)cc3)c(C)nc2cc1OCCN1CCCCC1,143%
12,COc1ccc(/C=N/NC(=O)c2[nH]c3ccc(Br)cc3c2-c2ccccc2)o1,94.5%
13,N#Cc1c(-c2ccc(Cl)cc2)nc2c(-c3ccccc3)c(Nc3ccccc3)nn2c1N,139%
14,COC(=O)C(C)NS(=O)(=O)/N=C1\NC(=O)NC1=C(Cl)Cl (stereo not given),140%
15,Nc1c(C(=O)Nc2ccc(Cl)cc2)sc2nc(-c3cnccn3)cc(-c3cccs3)c12,118%
16,CC(O)C(NC(=O)C1CCCN1C(=O)CNC(=O)C1CC(=O)NCC(=O)NC(Cc2c[nH]c3ccccc23)C(=O)NC(Cc2ccc(O)cc2)C(=O)NCC(=O)NC(CO)C(=O)NC(CCC(N)=O)C(=O)NC(Cc2c[nH]c3ccccc23)C(=O)N1)C(=O)NCC(=O)NC(CCC(N)=O)C(=O)NC(CCCNC(=N)N)C(=O)NC(CC(=O)O)C(=O)O (stereo not given),116%
17,Cc1ccc(CNS(=O)(=O)/N=C2\NC(=O)NC2=C(Cl)Cl)cc1,48.8%
18,C#Cc1nc(C2=C(C)C(=N\O)/C(=N/O)C2)cs1,196%
19,COc1cc(/C=C/C(=O)c2ccc(C(F)(F)F)cc2)ccc1Oc1nc(NCCO)nc(N2CCOCC2)n1,111%
20,Nc1c(C(=O)Nc2ccc(C(F)(F)F)cc2)sc2nc(-c3cnccn3)cc(-c3cccs3)c12,174%

row,SMILES,growth
1,O=C(c1ccc(O)cc1)C1[C@H](c2ccc(Cl)cc2)[C@@H](c2ccccc2)NC12C(=O)Nc1ccc(Cl)cc12 (stereo not given in full),66.9%
2,CC1=C(C)C(=O)C(Nc2cccc(C(F)(F)F)c2)=C(Cl)C1=O,184%
3,C#Cc1nc(C2=C(C)C(O)/C(=N/O)C2)cs1 (stereo not given),162%
4,CCOC(=O)c1c(Nc2ccccc2)nn2c(N)c(C#N)c(-c3ccc(F)cc3)nc12,109%
5,O=c1[nH]c2ccccc2cc1CSc1ccccc1Nc1nccc(-c2ccc(C(F)(F)F)cc2)n1,112%
6,O=C(N/N=C/c1ccc(Cl)s1)c1[nH]c2ccc(Br)cc2c1-c1ccccc1,111%
7,C=CCn1c(SCC(=O)c2ccc(Br)cc2)nnc1-c1c[nH]c2ccccc12,134%
8,COc1ccc(C(=O)/C=C/c2ccc(Oc3nc(NCCO)nc(N4CCOCC4)n3)c(OC)c2)cc1,140%
9,COc1ccc(/C=N/Nc2ccnc3cc(Cl)ccc23)cc1Cl,-81.6% (active)
10,N#Cc1c(-c2ccc(Cl)cc2)nc(SCc2ccccc2)nc1N1CCNCC1,96%
11,COc1ccc(-c2nc3ccc(-c4nnc(SCC(=O)Nc5ccc(C(C)=O)cc5)o4)cc3[nH]2)cc1,116%
12,Cn1c(SCC(=O)Nc2ccc(-c3nc4ccc([N+](=O)[O-])cc4[nH]3)cc2)nc2ccccc2c1=O,132%
13,COc1cccc(-c2nn(-c3ccccc3)cc2-c2ccnc(N3CCN(C(=O)Nc4ccc(F)cc4)CC3)c2)c1,92.9%
14,CS(=O)(=O)Nc1ccc(-c2nn(-c3ccc(S(C)(=O)=O)cc3)cc2/C=C/C(=O)c2ccc(NC(=O)CO[N+](=O)[O-])cc2)cc1,112%
15,COc1ccc(C(=O)/C=C/c2ccc(OCc3ccc(C)cc3)c(OC)c2)cc1OC,117%
16,O=c1[nH]c2ccc(Cl)cc2cc1CSc1ccccc1Nc1nccc(-c2ccc(Cl)cc2)n1,128%
17,O=C1c2c(c3c4cc(Br)ccc4[nH]c3c3ccc4ccccc4c23)C(=O)N1CCO,160%
18,Cn1ccnc1C(=O)/C=C/c1ccc(NC(=O)Nc2ccc(F)cc2)cc1,106%
19,COc1cc(/C=C/C(=O)c2cc(OC)c(OC)c(OC)c2)ccc1OCc1ccc(F)cc1,159%
20,O=c1/c(=C\c2ccc(-c3ccccc3)o2)sc2nc(-c3ccccc3)nn12,95.1%
